This note sets out measurements from PubChem BioAssay (NCI).

Some test systems named below: HCT-15 colon; HT29 colon; SNB-75 CNS; SNB-19 CNS; U251 CNS; PC-3 prostate; SK-MEL-5 melanoma; UACC-62 melanoma; LOX IMVI melanoma; SK-MEL-28 melanoma.
Holding throughout (experiment): NCI-60 one-dose screen, 48 h (100 = growth as untreated, 0 = no growth, -100 = all killed)
Common to all, as to conditions: 10 µM unless noted

Compounds without any hit were thinned out: in the full panel of roughly 83,000, 20% have a hit.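 Results are percent growth after 48 hours of single-concentration exposure. 100 means growth as in untreated cells, lower positive values show inhibition; negative values down to -100 show cell death.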 A number with no mark means an inactive call. Calls of active or inactive are those of the source. How the source made its calls: active means growth percent below 10; inactive means the rest.

Consider `Cc1cscc(C)c1=S`, for which the growth in the assay with HCT-15 colon is 9.4% (active); in the assay on HT29 colon, 19.5%; in the assay on SNB-75 CNS, 108%; with SNB-19 CNS, 100%; in the assay with U251 CNS, 80%; in the assay with PC-3 prostate, 77%. Moreover, the growth was 90.2% in the assay on SK-MEL-5 melanoma, 90% with UACC-62 melanoma, 70.4% in the assay on LOX IMVI melanoma and 120% with SK-MEL-28 melanoma.
As for `COc1cc(C(=O)/C=C/c2ccc(N3CCN(C)CC3)cc2)cc(OC)c1OC`, the growth in the assay with HCT-15 colon is 92.5%; in the assay on HT29 colon, 94.7%; in the assay on SNB-75 CNS, 82.2%; in the assay with SNB-19 CNS, 95.3%; with U251 CNS it was 99.5%; with SK-MEL-5 melanoma, 103%. For the same compound, the growth with UACC-62 melanoma was 86.8%; in the assay on LOX IMVI melanoma, 90.4%; with SK-MEL-28 melanoma it was 103%.
Turning to `COc1cc(C#Cc2ccc(=O)oc2C#Cc2ccccc2)cc(OC)c1OC`, the growth is 61.4% in the assay on HCT-15 colon; 43.4% in the assay with HT29 colon; 77.1% in the assay with SNB-75 CNS; 92.9% with SNB-19 CNS; 83.8% with U251 CNS; 86.2% in the assay with PC-3 prostate. The growth was 56.7% in the assay with SK-MEL-5 melanoma, 80.3% with UACC-62 melanoma, -61% (active) with LOX IMVI melanoma and 23.1% with SK-MEL-28 melanoma.
For `COc1ccc2nc(Cl)c(/C=C/C(=O)c3ccc(NC(=O)CSc4nnc(-c5ccc(Cl)c(Cl)c5)n4-c4ccccc4)cc3)cc2c1`, the growth in the assay on HCT-15 colon was 105%; with HT29 colon, 90.1%; with SNB-75 CNS, 84.1%; with SNB-19 CNS it was 91.3%; in the assay with U251 CNS, 87.4%; in the assay on SK-MEL-5 melanoma it was 94.5%. Also, the growth is 86.2% with UACC-62 melanoma, 97.6% in the assay on LOX IMVI melanoma and 107% with SK-MEL-28 melanoma.
Regarding `C[C@H]1[C@H](C)CC[C@]2(C(=O)O)CC[C@]3(C)C(=CC[C@@H]4[C@@]5(C)C[C@@H](Cc6cn([C@@H]7O[C@H](CO)[C@@H](O)[C@H](O)[C@H]7O)nn6)[C@H](O)C(C)(C)[C@@H]5CC[C@]43C)[C@H]12`, the growth with HCT-15 colon is 102%; in the assay with HT29 colon, 98.4%; in the assay with SNB-75 CNS, 88%; in the assay with SNB-19 CNS it was 98.8%; in the assay on U251 CNS, 92.9%; in the assay with SK-MEL-5 melanoma, 94.2%. Moreover, the growth is 98.4% in the assay with UACC-62 melanoma, 99% in the assay on LOX IMVI melanoma and 101% in the assay with SK-MEL-28 melanoma.
`N#Cc1nc(-c2ccc(F)cc2)oc1S(=O)(=O)N1CCN(c2ccc(F)cc2)CC1`: the growth is 14% in the assay with HCT-15 colon; 65.9% in the assay with HT29 colon; 87.6% with SNB-75 CNS; 96.9% in the assay on SNB-19 CNS; 86.7% in the assay on U251 CNS; 92% in the assay with PC-3 prostate. Also, the growth in the assay on SK-MEL-5 melanoma was 93.1%; in the assay on UACC-62 melanoma, 90.6%; with LOX IMVI melanoma it was 10.3%; in the assay with SK-MEL-28 melanoma, 104%.
In the case of `COc1cccc2c(N=NC(=O)c3ccc(S(N)(=O)=O)cc3)c(O)[nH]c12`, the growth in the assay with HCT-15 colon was 98.8%; in the assay on HT29 colon it was 106%; in the assay on SNB-75 CNS it was 95.1%; in the assay on SNB-19 CNS, 97.1%; in the assay with U251 CNS it was 101%; with PC-3 prostate, 99.1%. Also, the growth with SK-MEL-5 melanoma is 99.4%; in the assay with UACC-62 melanoma, 99.8%; in the assay with LOX IMVI melanoma, 99.5%; in the assay on SK-MEL-28 melanoma, 112%.
Regarding `CS(=O)(=O)Nc1cc(-c2ccc3ncnc(Nc4ccc5c(cnn5Cc5cccnc5)c4)c3c2)cnc1Cl`, the growth is 84.7% in the assay on HCT-15 colon; 65.2% with HT29 colon; -12.1% (active) in the assay with SNB-75 CNS; 60.1% in the assay on SNB-19 CNS; 55.4% in the assay on U251 CNS; 52.2% with PC-3 prostate. For the same compound, the growth with SK-MEL-5 melanoma was 50.9%; in the assay with UACC-62 melanoma, 25.9%; in the assay with LOX IMVI melanoma, 39.2%; with SK-MEL-28 melanoma, 29.4%.
As for `Cc1ccc(/C=C(\C#N)C(=O)Nc2ncc(Cc3cc(Cl)ccc3Cl)s2)o1`, the growth with HCT-15 colon was 59%; in the assay on HT29 colon, 97%; in the assay on SNB-75 CNS, -0.376% (active); in the assay on SNB-19 CNS, 27.6%; with U251 CNS it was 32.2%; in the assay with SK-MEL-5 melanoma, 51.6%. Further, the growth was 6.39% (active) in the assay with UACC-62 melanoma, 11.9% in the assay on LOX IMVI melanoma and 88.9% in the assay on SK-MEL-28 melanoma.
For the compound `CCNC(=O)Oc1ccc(/C(=C(/C)Cc2ccc(OC)cc2)c2ccc(OCCN3CCCCCC3)cc2)cc1`, the growth in the assay on HCT-15 colon is 18.7%; in the assay with HT29 colon it was 2.15% (active); in the assay on SNB-75 CNS, 77.4%; in the assay on SNB-19 CNS, 82.7%; in the assay with U251 CNS, 45.1%; with SK-MEL-5 melanoma, 66.2%. Also, the growth is 73.2% in the assay with UACC-62 melanoma, -22% (active) in the assay on LOX IMVI melanoma and 75.3% in the assay on SK-MEL-28 melanoma.
As to `Cc1ccc(S(=O)(=O)n2cc(C3C(Cl)C(=O)N3c3ccc(N4CCOCC4=O)cc3)c3ccccc32)cc1` (centres undefined), the growth in the assay on HCT-15 colon was 28%; in the assay with HT29 colon it was 56.6%; in the assay with SNB-75 CNS, 31.1%; in the assay on SNB-19 CNS, 70.8%; with U251 CNS, 48.7%; in the assay on PC-3 prostate it was 43.5%. Besides, the growth with SK-MEL-5 melanoma was 43.8%; in the assay on UACC-62 melanoma it was 51.3%; with LOX IMVI melanoma, 34.2%; in the assay on SK-MEL-28 melanoma it was 69.3%.
On to `COc1cc(/C=N/Nc2ccccc2F)cc(OC)c1OC`, for which the growth with HCT-15 colon is 89.2%; in the assay with SNB-75 CNS it was 103%; in the assay with SNB-19 CNS, 98.3%; in the assay with U251 CNS, 93.3%; with PC-3 prostate, 88.7%; with SK-MEL-5 melanoma it was 102%. In addition, the growth was 65.7% with UACC-62 melanoma, 65.7% with LOX IMVI melanoma and 110% in the assay with SK-MEL-28 melanoma.
